According to PubChem BioAssay (Tox21):
Calls of active or inactive are those of the source. Entries that show only a call come without a potency. Calls come from the whole dose curve; as a rule, active = well fitted curve in the direction sought with a large enough effect in the repeat runs; inconclusive = weak or mixed curves; inactive = flat fitted curve, though single readings scatter. Positions of bridges follow the written chain, without caps; N, C: chain ends. Non-standard residues stand in square brackets, D forms with d. Residues, ends and D or L forms follow the SMILES beside them. Orn = NCCC[C@H](N)C(=O)O; Mpa = O=C(O)CCS

Experiment: qHTS assay to test for compound auto fluorescence at 590 nm (red) in HEK293 cell free culture (AID 720683)
Conditions: cell-free medium autofluorescence, Ex540/Em590 red; series mostly up to 46 µM
Source text: U.S. Tox21 Program National Center for Advancing Translational Sciences [NCATS] NIH Chemical Genomics Center [NCGC] U.S. Environmental Protection Agency [EPA] National Institutes of Environmental Health Sciences [NIEHS] National Toxicology Program [NTP] U.S. Food and Drug Administration [FDA] Tox21 Assay Overview: Compound auto fluorescence often interferes with screening of the compound library against various biological targets and signaling pathways. Some of these compounds may have fluorophoric properties. Such properties may interfere with the assay outputs resulting in false positives and/or negatives. To decrease such complications and ensure the compound activities are relevant in terms of biological response, the Tox21 10K compound library was screened for auto fluorescence. From the fluorophores used as reporter signals in our screening assays, the auto fluorescence equivalencies of compounds against three fluorophores have been evaluated: Triamterene, Fluorescein and Rose Bengal sodium for blue, green and red fluorescence, respectively. The fluorescence intensities were measured using Excitation/Emission wavelengths at 405/460nm, 485/535nm and 540/590nm for blue, green and red labels, respectively. This assay includes the red fluorescence data.
Tox21 Assay Protocol Summary: 5 uL of culture medium (DMEM containing 10% FBS) per well was dispensed into black wall/clear bottom 1536-well plates using a Multidrop Combi Dispenser (ThermoFisher Scientific, Waltham, MA). After 23 nL compound or DMSO vehicle was transferred into assay plate by a pintool work station (Kalypsys, San Diego, CA), fluorescence intensities in the assay plates were measured by an Envision (PerkinElmer, Shelton, CT) plate reader using three labels for measuring blue, green and red fluorescence at […] 460, 535 and 590nm respectively.

SMILES	Potency
O=c1oc2cc(O)ccc2s1	inactive
CCCCc1cc2c(=O)c(C(=O)OC)c[nH]c2cc1OCc1ccccc1	inactive
O=C(O)c1ccc(OCCn2ccnc2)cc1	inactive
NC(=O)C[C@@H](N)C(=O)O	inactive
CC1(C)C2CC[C@]3(C)[C@H](C(=O)C=C4[C@@H]5C[C@@](C)(C(=O)O)CC[C@]5(C)CC[C@]43C)[C@@]2(C)CC[C@@H]1O[C@H]1O[C@H](C(=O)O)[C@@H](O)[C@H](O)[C@H]1O[C@@H]1O[C@H](C(=O)O)[C@@H](O)[C@H](O)[C@H]1O (stereo not given in full)	inactive
CC(C)Cc1ccc([C@@H](C)C(=O)NS(C)(=O)=O)cc1	inactive
O=C(O)CCC/C=C\C[C@@H]1[C@@H](/C=C/[C@@H](O)COc2cccc(C(F)(F)F)c2)[C@H](O)C[C@@H]1O	inactive
CCC(C)[C@@H](N)C(=O)O (stereo not given in full)	inactive
COc1ccc2c(=O)c(C)c(-c3ccccc3)oc2c1CN(C)C	inactive
Cc1cc(Nc2ccccc2C(=O)O)ccc1Cl	inactive
C[N+]1(C)[C@@H]2CC(OC(=O)C(O)(c3cccs3)c3cccs3)C[C@H]1[C@@H]1O[C@@H]12 (stereo not given in full)	inactive
CN1CC(O)c2cc(N=NC(N)=O)c(O)cc21 (stereo not given)	inactive
CCCCCCCCCCCCCCCC(=O)OC[C@@H](NC(=O)C(Cl)Cl)[C@H](O)c1ccc([N+](=O)[O-])cc1	inactive
CCCCCCCCCCCC(=O)OC[C@@H](O)C1OC[C@H](O)[C@H]1O (stereo not given in full)	inactive
NCCCNCCCCNC(=O)C(O)NC(=O)CCCCCCN=C(N)N (stereo not given)	inactive
CCN(CC)CCCC(C)Nc1cc(/C=C/c2ccccc2Cl)nc2cc(Cl)ccc12 (stereo not given)	inactive
CCCC1C(=O)N2C(N(C)C)=Nc3ccc(C)cc3N2C1=O (stereo not given)	inactive
NCCCC[C@H](NC(=O)[C@@H]1CCCN1C(=O)[C@@H]1CSSC[C@H](N)C(=O)N[C@@H](Cc2ccccc2)C(=O)N[C@@H](Cc2ccccc2)C(=O)N[C@@H](CCC(N)=O)C(=O)N[C@@H](CC(N)=O)C(=O)N1)C(=O)NCC(N)=O	inactive
CS(=O)(=O)OCC(O)C(O)COS(C)(=O)=O (stereo not given)	inactive
O=C(O)CCC/C=C\C[C@@H]1[C@@H](/C=C/[C@@H](O)COc2cccc(Cl)c2)[C@H](O)C[C@@H]1O	inactive

SMILES	Potency
CC#CCC(C)[C@H](O)/C=C/[C@@H]1[C@H]2c3cccc(CCCC(=O)O)c3O[C@H]2C[C@H]1O (stereo not given in full)	inactive
O=C1c2ccccc2C(=O)C1c1ccc(Cl)cc1	inactive
FC(F)(F)C(F)(F)C(F)(F)C(F)(F)C(F)(F)C(F)(F)F	inactive
O=S(O)CNc1ccc(S(=O)(=O)c2ccc(NCS(=O)O)cc2)cc1	inactive
CCC(=O)OCC(=O)[C@@]1(OC(=O)CC)[C@@H](C)C[C@H]2[C@@H]3CCC4=CC(=O)C=C[C@]4(C)[C@@]3(Cl)[C@@H](O)C[C@@]21C	inactive
COc1ccc2c(c1)OC(C)(C)C(c1ccccc1)C2c1ccc(OCCN2CCCC2)cc1 (stereo not given)	inactive
CC(C)=CCC/C(C)=C/C=C/C(C)=C/C=C/C(C)=C/C=C/C=C(C)/C=C/C=C(C)/C=C/C=C(\C)CCC=C(C)C	inactive
CN(C)c1ccc(C(=C2C=CC(=[N+](C)C)C=C2)c2c(O)c(S(=O)(=O)[O-])cc3cc(S(=O)(=O)O)ccc23)cc1	inactive
CC(O)[C@@H]1NC(=O)[C@H](CCCCN)NC(=O)[C@@H](Cc2c[nH]c3ccccc23)NC(=O)[C@H](Cc2ccccc2)NC(=O)[C@@H](NC(=O)[C@H](N)Cc2ccccc2)CSSC[C@@H](C(=O)N[C@H](CO)[C@@H](C)O)NC1=O (stereo not given in full)	inactive
CC(C)[C@H](N)C(=O)OCC(CO)OCn1cnc2c(=O)[nH]c(N)nc21 (stereo not given in full)	inactive
CCOC(=O)CCC(=O)O[C@H]1[C@H](O[C@@H]2[C@@H](C)[C@H](O[C@H]3C[C@@](C)(OC)[C@@H](O)[C@H](C)O3)[C@@H](C)C(=O)O[C@H](CC)[C@@](C)(O)[C@H](O)[C@@H](C)C(=O)[C@H](C)C[C@@]2(C)O)O[C@H](C)C[C@@H]1N(C)C	inactive
C[C@]12C=CC(=O)N[C@@H]1CC[C@@H]1[C@@H]2CC[C@]2(C)[C@@H](C(=O)Nc3cc(C(F)(F)F)ccc3C(F)(F)F)CC[C@@H]12	inactive
COc1ccc(CNCC(O)COc2ccc3[nH]c(=O)ccc3c2)cc1OC (stereo not given)	inactive
O=c1[nH]cnc2[nH]cc(CN3CCCCC3)c12	inactive
C[N+]1(C)CCN(CC(O)(c2ccccc2)C2CCCCC2)CC1 (stereo not given)	inactive
CCN(CC)CCOc1ccc(-c2nc3cc(Cl)ccc3s2)cc1	inactive
O=C(O)CO.[NH2-].[NH2-].[Pt+2]	inactive
CCOc1ccc(C[C@H]2NC(=O)CCSSC[C@@H](C(=O)N3CCC[C@H]3C(=O)N[C@@H](CCCN)C(=O)NCC(N)=O)NC(=O)[C@H](CC(N)=O)NC(=O)[C@H]([C@@H](C)O)NC(=O)[C@H]([C@@H](C)CC)NC2=O)cc1 ([Mpa][dY](Et)ITNCP[Orn]G-NH2; disulfide 1-6)	inactive
CC(=O)O[C@H]1C[C@@H]2CC[C@@H]3[C@H](CC[C@@]4(C)[C@H]3C[C@H](N3CC[N+](C)(C)CC3)[C@@H]4OC(C)=O)[C@@]2(C)C[C@@H]1N1CC[N+](C)(C)CC1	inactive
CCCCCCCCCCCCCCCC(=O)OC[C@@H](O)[C@H]1OC[C@H](O)[C@H]1O	inactive
